Rin1-Abl PPI inh: inhibitors of human Rin1-Abl protein interaction; 360,000 tested, 0.4% active; AID 588664; P00519+Q13671; inhibition, % at 7.35 µM; TR-FRET Rin1/Abl binding, biochemical; in the data active = inhibition above about 5%, passing the limit was not always enough
IDE cell inh: cellular human IDE inhibition; P14735; HEK cells, FAbetaB cleavage, fluorescence polarization; inhibition, % at 5.59 µM; 320,000 tested, 0.41% active;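 active = percent inhibition above the average of all tested compounds plus 3 SD, set per screening campaign, cut at about 16% in these data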;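 also: IDE supplied by intact live HEK cells; FP after avidin binding of uncleaved biotin substrate so inhibition keeps polarization high; 0% = DMSO wells and 100% = 60 µM reference IDE inhibitor Ii1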
Target sequence (P14735 whole entry, looked up): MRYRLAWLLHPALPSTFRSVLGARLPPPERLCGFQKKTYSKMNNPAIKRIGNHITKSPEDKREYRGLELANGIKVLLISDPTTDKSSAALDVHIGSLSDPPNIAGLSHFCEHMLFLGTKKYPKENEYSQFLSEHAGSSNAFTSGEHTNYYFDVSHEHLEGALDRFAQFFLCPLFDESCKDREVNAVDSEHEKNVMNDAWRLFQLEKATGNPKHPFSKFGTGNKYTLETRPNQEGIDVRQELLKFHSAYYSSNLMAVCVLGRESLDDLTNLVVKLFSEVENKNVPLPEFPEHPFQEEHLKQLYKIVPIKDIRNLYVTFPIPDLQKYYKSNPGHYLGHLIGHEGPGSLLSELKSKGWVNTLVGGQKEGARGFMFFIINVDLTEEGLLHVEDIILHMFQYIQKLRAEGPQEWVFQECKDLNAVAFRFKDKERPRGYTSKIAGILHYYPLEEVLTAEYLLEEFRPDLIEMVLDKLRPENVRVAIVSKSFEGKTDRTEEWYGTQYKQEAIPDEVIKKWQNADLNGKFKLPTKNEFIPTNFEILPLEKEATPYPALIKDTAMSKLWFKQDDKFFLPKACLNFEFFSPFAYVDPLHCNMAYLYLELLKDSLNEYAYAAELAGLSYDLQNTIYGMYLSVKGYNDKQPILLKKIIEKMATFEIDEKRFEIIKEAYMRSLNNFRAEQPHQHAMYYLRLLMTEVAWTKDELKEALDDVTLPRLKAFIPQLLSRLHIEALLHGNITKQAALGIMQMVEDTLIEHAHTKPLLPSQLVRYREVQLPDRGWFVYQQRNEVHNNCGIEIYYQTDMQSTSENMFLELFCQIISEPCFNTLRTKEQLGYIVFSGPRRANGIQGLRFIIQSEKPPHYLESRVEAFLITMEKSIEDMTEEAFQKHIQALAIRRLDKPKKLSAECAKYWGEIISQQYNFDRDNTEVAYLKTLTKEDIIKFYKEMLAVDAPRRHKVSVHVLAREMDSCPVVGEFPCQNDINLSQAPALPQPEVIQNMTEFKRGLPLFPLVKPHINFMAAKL
Calb FLC: affects C. albicans growth with fluconazole | AID 1979 | growth inhibition, % (test concentration not listed) | C. albicans CaCi-2 (fluconazole-resistant clinical isolate) + fluconazole, Alamar Blue growth, 48 h | 300,000 tested, 0.57% active;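 active = growth inhibition above about 58% in most replicates, limit read from the data, passing the limit was not always enough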;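 also: all wells also contain fluconazole at 8 µg/ml as a sub-toxic cotreatment; 0% = median of DMSO wells and 100% = median of geldanamycin control wells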
TPT1 inh: blocks Candida albicans tRNA 2'-phosphotransferase | recombinant caTPT1, FP RNA substrate dephosphorylation | inhibition, % at 5 µM | 300,000 tested, 0.81% active;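 active = inhibition above the mean of all tested compounds plus 3 SD, set per screening campaign, cut at about 24% in these data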;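 also: plate controls were DMSO alone for no effect and ferristatin control at 100 nM for full effect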
Rpn11 inh: inhibitors of human proteasome Rpn11. AID 588493. human 26S proteasome, Ub4-pepOG fluorescence polarization; 20S core pre-blocked with epoxomicin. O00487. inhibition, % at 20 µM. 360,000 tested, 0.59% active;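 active = inhibition at 20 µM, scaled to each plate's controls, above about 33%, limit read from the data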
IDE act: IDE (human) activation, cell-based; P14735; activation, % at 5.96 µM; HEK cells, FAbeta-B cleavage, fluorescence polarization; 0% vehicle, 100% cell-free pure enzyme wells; AID 493087; 340,000 tested, 0.073% active;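 active = activation above the mean of all tested compounds plus 3 SD, set per screening campaign, cut at about 17% in these data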
caTPT1 confirm: TPT1 (C. albicans) inhibition, confirmation. shares compounds with TPT1 inh. recombinant caTPT1, fluorescence polarization, RNase T1 coupled. inhibition, % at 5 µM. 2,400 tested, 74% active. AID 2149;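 active = inhibition above the primary screen limit, the mean inhibition of all tested compounds plus 3 SD, cut at about 25% in these data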
RNase T1 inh: counter-screen for TPT1 inhibitors: inhibitors of Aspergillus oryzae RNase T1. shares compounds with TPT1 inh. RNase T1 cleavage, fluorescence polarization, 1536-well. inhibition, % at 5 µM. 2,400 tested, 83% active. AID 2153;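 active = inhibition above the solvent-only control well mean plus 3 SD, limit set per screening run, cut at about 23% in these data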;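 also: plate controls were DMSO wells with enzyme for no effect and wells without RNase T1 for full effect; inhibitors block cleavage so intact labeled substrate keeps polarization high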
IDE inh confirm: cellular human IDE inhibition, confirmation; HEK cells, FAbetaB cleavage, fluorescence polarization; AID 435028; shares compounds with IDE cell inh; inhibition, % at 5.59 µM; 1,200 tested, 51% active;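 active = mean inhibition across triplicate wells above the cutoff set by the earlier primary insulin-degrading enzyme screen, cut at about 16% in these data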;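 also: 0% = DMSO wells and 100% = 60 µM reference IDE inhibitor Ii1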
HEK293 tox: kills HEK cells in IDE inhibitor counter-screen; shares compounds with IDE cell inh; HEK293 cytotoxicity, ATP luminescence; inhibition, % at 5.59 µM; 1,200 tested, 28% active; AID 449730; in the data active = inhibition above about 22%;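 also: 0% = vehicle wells and 100% = reference cytotoxic drug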
Rpn11 inh conf: Rpn11 inhibition confirmation, single concentration; shares compounds with Rpn11 inh; purified human 26S proteasome, Ub4-pepOG fluorescence polarization; proteasome pretreated with epoxomicin; inhibition, % at 20 µM; 1,900 tested, 29% active; AID 602318
MMP-2 inh: blocks human MMP-2, flagging nonselective RPN11 hits | shares compounds with Rpn11 inh | recombinant MMP-2, FRET peptide cleavage fluorescence | inhibition, % at 20 µM | 1,900 tested, 4% active | AID 602330;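 also: human MMP-2 activated beforehand with APMA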
Thrombin inh: counter-screen for RPN11 inhibitors: inhibition of bovine thrombin; 1,900 tested, 13% active; inhibition, % at 20 µM; bovine thrombin cleavage of Ub4-pepOG, fluorescence polarization; shares compounds with Rpn11 inh;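 active = mean inhibition at least 40% at 20 µM, or signal 3 deviations below plate average, so some actives read negative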;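 also: plate controls were thrombin with DMSO for no effect and buffer wells lacking thrombin for full effect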
* hit, by the source's call. Sampled rows, rich in hits. Any-hit rate of the full collection: about 2.3%. Rule as the data show it, unless noted: active = inhibition above about 40%; inactive = the rest.

What do the screens show for `NC(N)=N/N=C/c1cccc(Cl)c1Cl`?
Rin1-Abl PPI inh: -2.9; IDE cell inh: 2.8; Calb FLC: -4.1; TPT1 inh: -4.1; Rpn11 inh: -4.5; IDE act: -4.6

How did CN(Cc1ccc(F)cc1)C(=O)c1cccc(S(=O)(=O)NCc2ccccc2)c1 do in these assays?
Rin1-Abl PPI inh: 1.6; IDE cell inh: 3.2; Calb FLC: 10.9; TPT1 inh: -4.4; Rpn11 inh: 2.9; IDE act: 1.4

What do the screens show for `O=Cc1sc(Nc2ccccc2)nc1Cl`?
Rin1-Abl PPI inh: -2.7; IDE cell inh: 10.1; Calb FLC: -14.8; TPT1 inh: 75.7*; Rpn11 inh: 75.7*; IDE act: -3.4; caTPT1 confirm: 74.3*; RNase T1 inh: 85.7*; Rpn11 inh conf: 60.4*; MMP-2 inh: 4.7; Thrombin inh: 30.2

How did O=C1c2ccccc2S(=O)(=O)c2cc(N3CCOCC3)ccc21 do in these assays?
Rin1-Abl PPI inh: -8.9; IDE cell inh: 2.6; Calb FLC: 13.0; TPT1 inh: 33.7*; Rpn11 inh: 47.6*; IDE act: -0.9; caTPT1 confirm: 34.8*; RNase T1 inh: 45.8*; Rpn11 inh conf: 44.2*; MMP-2 inh: 24.8; Thrombin inh: 9.3

What do the screens show for `Cc1cc(/C=C2\SC(=S)NC2=O)c(C)n1C`?
Rin1-Abl PPI inh: -4.0; IDE cell inh: 5.8; Calb FLC: 18.2; TPT1 inh: 52.8*; Rpn11 inh: 130.0*; IDE act: -6.6; caTPT1 confirm: 69.4*; RNase T1 inh: 84.4*; Rpn11 inh conf: 121.4*; MMP-2 inh: 35.0; Thrombin inh: 91.5*

Results for O=C1OC(c2cccs2)=N/C1=C\c1ccc(-c2cccc(Cl)c2)o1 ?
Rin1-Abl PPI inh: -0.7; IDE cell inh: -1.1; Calb FLC: 2.5; TPT1 inh: 40.2*; Rpn11 inh: 48.2*; IDE act: 7.3; caTPT1 confirm: 166.5*; RNase T1 inh: 171.0*; Rpn11 inh conf: 4.8; MMP-2 inh: -5.1; Thrombin inh: 9.5

How did Cc1cc(/C=C2/SC(=O)NC2=O)c(C)n1-c1ccc(N2CCOCC2)cc1 do in these assays?
Rin1-Abl PPI inh: -3.7; IDE cell inh: 4.1; Calb FLC: -1.3; TPT1 inh: -4.9; Rpn11 inh: -4.9; IDE act: -0.4

Results for COc1ccccc1N1CCN(C(=O)c2cccc(S(=O)(=O)NCc3cccnc3)c2)CC1 ?
Rin1-Abl PPI inh: 1.6; IDE cell inh: 0.2; Rpn11 inh: 12.5; IDE act: 2.1

What do the screens show for `N=C1/C(=C\c2ccc(-c3cccc(Cl)c3)o2)C(=O)N=C2SC=C(c3ccccc3)N12`?
Rin1-Abl PPI inh: 2.8; IDE cell inh: 6.6; Calb FLC: 0.2; TPT1 inh: 59.6*; Rpn11 inh: 65.9*; IDE act: -4.5; caTPT1 confirm: 44.1*; RNase T1 inh: 56.1*; Rpn11 inh conf: 73.3*; MMP-2 inh: 33.5; Thrombin inh: 48.8*

Results for Cc1cc(/C=C2\SC(=S)NC2=O)cc(C)c1O ?
Rin1-Abl PPI inh: -0.1; IDE cell inh: 16.4*; Calb FLC: 2.3; TPT1 inh: 35.5*; Rpn11 inh: 124.4*; IDE act: -7.6; caTPT1 confirm: 10.2; RNase T1 inh: 16.8; IDE inh confirm: 30.6*; HEK293 tox: 11.3; Rpn11 inh conf: 26.0; MMP-2 inh: 7.9; Thrombin inh: 18.8

How did CCC[C@H]1CN(c2ccccc2)C(=O)[C@@H]1CC(=O)NC do in these assays?
Rin1-Abl PPI inh: -1.8; Rpn11 inh: -4.4

How did CCn1cc(C(=O)NCc2ccco2)c2cc(OC)c(OC)cc2c1=O do in these assays?
Rin1-Abl PPI inh: 3.0; IDE cell inh: 5.3; Calb FLC: 34.0; TPT1 inh: -1.6; Rpn11 inh: -0.1; IDE act: -0.9

How did Cc1ccc(C(=O)NC(C)c2nc3ccccc3n2CC(=O)Nc2c(C)cc(C)cc2C)cc1 (stereo not drawn) do in these assays?
IDE cell inh: 4.1; Calb FLC: -1.4; TPT1 inh: 0.8

How did COc1ccc(/C=N/NC(=O)c2c(-c3ccccc3)noc2C)cc1 do in these assays?
Rin1-Abl PPI inh: -3.2; IDE cell inh: 0.0; Calb FLC: -1.0; TPT1 inh: 0.7; Rpn11 inh: -7.5; IDE act: 1.3

What do the screens show for `COc1ccc(/C=C2\Oc3cc(OCC(=O)N4CCC[C@H]4C(=O)O)ccc3C2=O)c(OC)c1`?
Rin1-Abl PPI inh: -4.8; IDE cell inh: 3.5; Calb FLC: -6.0; TPT1 inh: 35.4*; Rpn11 inh: 58.6*; IDE act: -5.4; caTPT1 confirm: 80.9*; RNase T1 inh: 91.5*; Rpn11 inh conf: 142.1*; MMP-2 inh: -1.0; Thrombin inh: 87.4*

What do the screens show for `O=[N+]([O-])c1ccc(N2CCCCC2)s1`?
Rin1-Abl PPI inh: -20.0; IDE cell inh: 1.6; Calb FLC: 7.6; TPT1 inh: 34.7*; Rpn11 inh: 54.2*; IDE act: 2.3; caTPT1 confirm: 34.3*; RNase T1 inh: 45.8*; Rpn11 inh conf: 43.8*; MMP-2 inh: 6.2; Thrombin inh: 35.1

How did CCCOc1ccc(/C=C2\SC(=S)N(CC3CCCO3)C2=O)cc1 (stereo not drawn) do in these assays?
Rin1-Abl PPI inh: -3.9; IDE cell inh: 0.3; Calb FLC: -1.6; TPT1 inh: 3.4; Rpn11 inh: 3.7; IDE act: 3.8

How did Nc1c(C(=O)N/N=C/c2cccnc2)oc2nc(-c3ccccc3)cc(-c3ccco3)c12 do in these assays?
Rin1-Abl PPI inh: -1.8; IDE cell inh: 5.1; Calb FLC: 2.6; TPT1 inh: 57.8*; Rpn11 inh: 62.1*; caTPT1 confirm: 100.4*; RNase T1 inh: 102.6*; Rpn11 inh conf: -51.0; MMP-2 inh: -80.7; Thrombin inh: active

Screening results: PubChem BioAssay, several laboratories
